# GPT2 inhibitor: Primary qHTS assay for inhibitors of Glutamate pyruvate transaminase 2 (GPT2) | actives 0.25% (n = 100,000) | Alanine aminotransferase 2 (Homo sapiens), Q8TD30 | Potency, µM (series often up to 57.7 µM), without a hit: at the top dose activity change, negative = inhibition, usual class: inhibitors | Recombinant GPT2, coupled pyruvate oxidase/HRP Amplex Red fluorescence | AID 1671188, 2021; note: potency is the fitted concentration of half-maximal effect; nearly all actives have a fitted effect of over 60% in size
# Target sequence (Q8TD30 whole entry, looked up): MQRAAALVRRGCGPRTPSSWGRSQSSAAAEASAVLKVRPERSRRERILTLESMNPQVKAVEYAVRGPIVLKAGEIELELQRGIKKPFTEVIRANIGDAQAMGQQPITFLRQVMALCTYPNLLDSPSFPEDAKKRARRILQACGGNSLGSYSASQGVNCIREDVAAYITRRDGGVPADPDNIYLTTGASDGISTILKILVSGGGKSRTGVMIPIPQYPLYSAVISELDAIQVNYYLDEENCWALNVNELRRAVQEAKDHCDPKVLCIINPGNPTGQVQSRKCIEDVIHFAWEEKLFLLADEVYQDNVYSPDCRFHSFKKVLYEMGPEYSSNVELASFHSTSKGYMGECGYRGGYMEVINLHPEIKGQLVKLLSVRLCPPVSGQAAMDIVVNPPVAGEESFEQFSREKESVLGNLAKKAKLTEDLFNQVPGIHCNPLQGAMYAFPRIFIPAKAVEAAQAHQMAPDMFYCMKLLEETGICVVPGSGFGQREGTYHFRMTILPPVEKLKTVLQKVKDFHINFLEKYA
#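 Fluorescence read-out: pyruvate from GPT2 turnover coupled to pyruvate oxidase, HRP and Amplex Red (0.2mM ThPP, 0.2U/mL PO and HRP, 50uM Amplex final). Substrates 250uM a-KG, 2mM L-alanine; enzyme 10ng/uL; 30 min RT.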
# IP6K1 inhibitor: Primary qHTS assay for small molecule inhibitors of Inositol hexaphosphate kinase 1 (IP6K1); AID 1645851, 2021; IP6K1 kinase, ADP-Glo luminescence, 2 h; stronger effect = lower value; Inositol hexakisphosphate kinase 1 (Homo sapiens), Q92551; activity change, % (series mostly up to about 58 µM); actives 0.81% (n = 140,000); in the data active = activity change below about -25%
#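 ADP-Glo luminescence measures ADP made by human IP6K1 during a 2 h RT reaction with ATP/IP6 (mix at 1.3 mM/130 uM); top library doses 57.5 and 19.1 uM final.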
# SNCA viab count: GF-AFC viability counterscreen for inhibitors of alpha-synuclein gene (SNCA) expression | HEK-293-SNCA-luc viability, GF-AFC fluorescence, 24 h | Potency, µM (titrated, usually from 57.1 µM), inactives show top-dose activity change, negative = cytotoxicity, actives largely listed as cytotoxic | actives 0.12% (n = 150,000) | AID 1671193, 2021;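 note: potency is the fitted concentration of half-maximal effect; 0% = DMSO-treated cells and -100% = medium-only wells without cells; nearly all actives have a fitted effect of over 30% in size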
#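 Cytotoxicity counterscreen: after 24 h compound treatment of genome-edited SNCA-luciferase HEK-293 cells, live-cell protease substrate GF-AFC read by fluorescence after 30 min; activity scaled between DMSO (0%) and medium-only (-100%), curves Hill-fitted.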
# SNCA expr inhib: Primary qHTS assay for inhibitors of alpha-synuclein gene (SNCA) expression | HEK-293 SNCA-luciferase knock-in, luminescence, 24 h | Potency, µM (doses to about 57.2 µM), without a hit: at the highest dose activity change, negative = inhibition, most hits filed as inhibitors | actives 0.17% (n = 140,000) | AID 1671194, 2021;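 note: potency is the fitted concentration of half-maximal effect; plate controls were DMSO cells for no effect and cell-free wells for full effect; nearly all actives have a fitted effect of over 45% in size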
# IP6K1 inh cnf: Confirmatory qHTS assay for small molecule inhibitors of Inositol hexaphosphate kinase 1 (IP6K1) | actives 13% (n = 1,200) | recombinant IP6K1 kinase, ADP-Glo luminescence, 2 h | Potency, µM (doses to about 49 µM), without a hit: top-dose activity change, negative = inhibition, most hits filed as inhibitors | shares compounds with IP6K1 inhibitor; note: potency is the fitted concentration of half-maximal effect; nearly all actives have a fitted effect of over 65% in size
# Starred values were filed as active, the others as inactive; i = inactive; ? = inconclusive; . = no result shown; ! = not confirmed by another sample; [ ] = remark or other dose. Only some compounds are listed: those with a hit (about 1.1% of all), similar ones and a draw of the others. Unless noted, calls come from the whole dose curve; as a rule, active = well fitted curve in the direction sought with a large enough effect; inconclusive = small, poorly fitted or top-dose-only effect, or another doubt; inactive = no such curve, though single readings can be large; an effect the other way counts as inactive or inconclusive. Unless noted, % is set by controls: 0 for no effect and ±100 for the full control effect.
SMILES,GPT2 inhibitor,IP6K1 inhibitor,SNCA viab count,SNCA expr inhib,IP6K1 inh cnf
Cc1cc(C)c(NC(=O)Cn2c(=O)n(-c3ccc(F)cc3)c(=O)c3c(C)c(C(=O)N(C)C)sc32)c(C)c1,.,-27.0*,13.1%,3.6%,-6.0%
CC(=O)Nc1cccc(-c2nc(-c3c(C)noc3C)cc3cc(C)oc23)c1,?,-28.4*,-9.1%[87.6 µM],28.3%[87.6 µM],-28.9%
CCc1ccc(S(=O)(=O)c2cnc(SCC(=O)Nc3ccc(OC)cc3OC)[nH]c2=O)cc1,.,-28.2*,24.0%,6.6%,?
O=S(=O)(c1ccc(Cl)cc1)c1nc(-c2cccs2)oc1N1CCCCC1,.,-27.0*,7.5%,33.0%,13.0%
FC(F)c1nc2ccccc2n1-c1nc(N2CCOCC2)nc(N2CCOCC2)n1,2.4%,0.9,?,-10.1%,.
O=C(NCCc1cnc[nH]1)c1ccc2nc(-c3ccc(F)cc3)cn2c1,-23.8%,10.1,-11.7%,47.2%,.
O=C1c2ccccc2-[n+]2ccc3c([nH]c4ccccc43)c21,0.273µM*,.,?,3.04µM*,-24.4%
Cc1ccc2c(n1)sc1c(=O)n(-c3cccc(C(F)(F)F)c3)nnc12,.,-27.5*,-3.8%,21.1%,-17.1%
N#CC(=Cc1ccc(O)c(O)c1)C(=O)NCc1ccccc1,?,.,-7.8%,-23.9%,?
C[C@]12CC[C@H](O)CC1=CCC1C2CC[C@]2(C)C(n3cnc4ccccc43)=CCC12 (stereo partly specified),i,-25.8*,-0.8%,-0.9%,?
C=CC(C)(C)C12Nc3c(ccc4c3OC(C)(C)C=C4)C1(O)CC1C(=O)N3CCCC3C(=O)N12 (stereo unspecified),1.0%[27.3 µM],21.1,-12.1%[23.9 µM],.,.
CC[C@@H]1C(=O)N(C)c2cnc(Nc3ccc(C(=O)NC4CCN(C)CC4)cc3OC)nc2N1C1CCCC1,i,.,?,-4.1%,17.6%
CC(C)NC(=O)N(C1CC1)C1CCOC2(CCN(C(=O)CCc3ccccc3)CC2)C1 (stereo unspecified),-2.8%,6.3,5.0%,-15.3%,.
COc1ccc(C(=O)N2CCC3(CC2)COc2ccccc2NC3=O)cc1,2.7%,26.4,-4.5%,17.1%,.
CCC[C@H]1CN(C(=O)c2ccccc2Cc2ccc(C)cc2)C[C@@H]1N,i,-25.9*,-2.4%,10.8%,-6.3%
NC(=O)NC1N=C([O][Al])NC1=O (stereo unspecified),i,-30.6*,-24.8%[23.9 µM],-36.5%[25.6 µM],2.2%
Cc1cc(C)c(NC(=O)Cn2c(=O)n(Cc3ccccc3)c(=O)c3c(C)c(C(=O)N(C)C)sc32)c(C)c1,.,22.7,2.0%,-11.9%,.
Cc1ccc(OCc2ccc(-c3nc(C#N)c(N4CCN(c5cccc(Cl)c5)CC4)o3)o2)cc1,.,-34.0*,13.6%,-17.1%,-2.5%
COc1ccccc1-c1nc(NCc2ccccc2)c2ccccc2n1,.,.,-29.3%,?,.
OC1CC(c2cc(NCCCn3ccc4ccccc43)ncn2)C1 (stereo unspecified),-19.8%[11.5 µM],-34.2*,-5.4%,10.4%,-3.3%
CN1CCN(c2cc(=O)c3ccnc(N4CCOCC4)c3o2)CC1,1.6%[88.5 µM],-16.4,4.7%[87.6 µM],10.5%[87.6 µM],.
C[C@@H](c1ccccc1)N1C(=O)[C@@H]2CN(S(=O)(=O)c3cccs3)CCN2C1=O,4.2%[88.5 µM],3.6,6.5%[87.6 µM],-3.9%[87.6 µM],.
Cc1ccc(Cl)cc1NC(=O)c1csnn1,.,-36.7*,-4.3%,-12.9%,?
CCn1nc(C)c(CCNC(=O)C2CCC(=O)N(C3CCCC3)C2)c1C (stereo unspecified),-10.4%[11.5 µM],-25.0*,3.0%,-8.5%,-9.1%
CSCCNC(=O)C1CN(c2ccc(Cl)cc2)C(=O)N1 (stereo unspecified),-17.7%[88.5 µM],14.7,16.0%[87.6 µM],7.8%[87.6 µM],.
SMILES,GPT2 inhibitor,IP6K1 inhibitor,SNCA viab count,SNCA expr inhib,IP6K1 inh cnf
CN(C)CC(O)c1cc2n(n1)CCN(C(=O)c1cc(=O)[nH]c(=O)[nH]1)C2 (stereo unspecified),i,-0.6,2.2%,-0.4%,.
COc1ccc(Nc2cc(C(=O)NCc3ccccc3)c3ccccc3n2)cc1,.,-44.2*,-0.8%,-5.0%,-10.3%
CC(C)n1nc(C#Cc2ccccc2)c2c(N)ncnc21,?,5.1,-30.1%,.,.
O=C(c1ccc(Cl)cc1)N(Cc1ccco1)Cc1ccco1,.,8.6,0.4%,12.7%,.
CCCCCCCCn1cc(CN(CC)CC)c2cc(-c3cnc(N)nc3)ccc21,?,-35.1*,?,.,?
COc1cc2c(NC3CCN(C(C)C)CC3)nc(C3CCCCC3)nc2cc1OCCCN1CCCC1,-7.0%,-15.9,?,35.8%,.
Nc1nc(Nc2cccc(Cl)c2)sc1C(=O)c1ccc(F)cc1,.,-27.2*,1.6%,-12.7%,-29.5%
CC(C)c1ccc(NC(=O)c2cc(S(=O)(=O)NCCc3ccccc3)ccc2F)cc1,.,-15.2,-4.4%,?,.
O=C(CCc1ccccc1)N(Cc1cccnc1)c1nc2ccc(F)cc2s1,.,-14.6,-2.7%,7.7%,.
Cc1ccc(CNC(=O)N2CCC(Cn3c(C)cnc3C3CCOCC3)CC2)cc1,1.0%,-3.6,?,1.5%,.
Cc1ccc(C(=O)NC2=NC(c3ccc(C)cc3)CC(=O)N2)cc1 (stereo unspecified),.,-26.1*,-1.2%,-1.8%,-5.7%
O=C(NCc1nc(-c2cccc(F)c2)c(-c2ccccn2)[nH]1)[C@@H]1C[C@@H](O)CN1,-20.9%,-30.4*,-2.9%,2.4%,-6.9%
CCOc1ccc(CCNCc2c(C(=O)O)n(Cc3ccc(C)cc3)c3cc(OC)ccc23)cc1,.,-8.6,?,?,.
Cc1ccccc1CNC(=O)c1cnc2sc(N3CCOCC3)nn2c1=O,.,-99.7*,-1.4%,-9.4%,-14.9%
CCOc1ccc(Cn2c(CNS(=O)(=O)c3ccc(Cl)s3)nc3cccnc32)cc1,.,-28.1*,0.6%,?,?
CC1=C(CO)CC(C(C)C2CCC3C4CC=C5CC(OC6OC(COC7OC(CO)C(O)C(O)C7O)C(O)C(O)C6O)CC(O)C5(C)C4CCC23C)OC1=O (stereo unspecified),i,-3.8,-23.4%[23.9 µM],.,.
CO/N=C(/C(=O)N[C@@H]1C(=O)N2C(C(=O)OCOC(=O)C(C)(C)C)=C(C)CS[C@H]12)c1csc(N)n1,i,13.7,-12.7%[23.9 µM],-23.6%[25.6 µM],.
O=C(NCc1ccco1)c1cc(-c2ccccc2F)cc2c1OCCN2Cc1cccnc1,1.5%,-29.9*,?,-1.9%,?
CC(=O)c1ccc(OC(=O)c2c(-c3ccccc3Cl)noc2C)cc1,.,-42.5*,9.0%,52.4%,-18.3%
O=C1COc2ccc(-c3ccncc3)nc2CN1Cc1ccc(C(F)(F)F)cc1,-9.5%[88.5 µM],-8.7,0.1%[87.6 µM],?,.
O=C(O)c1ccc2c(c1)nc(Nc1cccc(Cl)c1)c1ccncc12,-27.4%,-35.3*,-32.8%,?,?

# Screening results (PubChem BioAssay)
